# How the values were obtained:
# [1] = biological target: Sphingosine kinase 1 (Homo sapiens) (UniProt Q9NYA1); conditions: at 1 µM;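 also: mean SPHK1 inhibition value reported from the GSK PKIS kinase panel screen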
# [2] = biological target: T1, Sphingosine kinase 2 (Homo sapiens) (UniProt Q9NRA0); conditions: at 0.1 µM
# T1 sequence (whole entry): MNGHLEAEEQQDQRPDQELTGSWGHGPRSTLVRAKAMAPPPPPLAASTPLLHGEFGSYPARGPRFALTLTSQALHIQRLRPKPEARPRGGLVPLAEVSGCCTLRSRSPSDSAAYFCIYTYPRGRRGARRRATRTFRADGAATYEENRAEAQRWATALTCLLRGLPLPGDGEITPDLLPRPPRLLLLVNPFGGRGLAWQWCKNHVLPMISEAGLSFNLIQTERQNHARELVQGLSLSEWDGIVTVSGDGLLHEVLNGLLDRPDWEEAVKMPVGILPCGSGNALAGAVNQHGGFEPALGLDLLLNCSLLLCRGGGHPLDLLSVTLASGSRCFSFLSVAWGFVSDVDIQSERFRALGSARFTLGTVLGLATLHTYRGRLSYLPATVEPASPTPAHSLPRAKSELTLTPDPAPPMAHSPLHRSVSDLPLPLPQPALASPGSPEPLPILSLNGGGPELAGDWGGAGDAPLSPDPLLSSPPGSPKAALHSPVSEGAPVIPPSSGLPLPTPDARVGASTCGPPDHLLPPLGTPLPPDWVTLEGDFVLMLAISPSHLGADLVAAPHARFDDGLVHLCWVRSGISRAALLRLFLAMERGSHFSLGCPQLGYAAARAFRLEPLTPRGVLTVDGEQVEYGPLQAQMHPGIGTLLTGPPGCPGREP
# [3] = biological target: T1, Sphingosine kinase 2 (Homo sapiens); conditions: at 1 µM
# [4] = biological target: Casein kinase II subunit alpha (Homo sapiens) (UniProt P68400); conditions: at 0.1 µM
# [5] = biological target: Casein kinase II subunit alpha (Homo sapiens) (UniProt P68400); conditions: at 1 µM
# [6] = biological target: T2, Inhibitor of nuclear factor kappa-B kinase subunit alpha (Homo sapiens) (UniProt O15111); conditions: at 0.1 µM
# T2 sequence (whole entry): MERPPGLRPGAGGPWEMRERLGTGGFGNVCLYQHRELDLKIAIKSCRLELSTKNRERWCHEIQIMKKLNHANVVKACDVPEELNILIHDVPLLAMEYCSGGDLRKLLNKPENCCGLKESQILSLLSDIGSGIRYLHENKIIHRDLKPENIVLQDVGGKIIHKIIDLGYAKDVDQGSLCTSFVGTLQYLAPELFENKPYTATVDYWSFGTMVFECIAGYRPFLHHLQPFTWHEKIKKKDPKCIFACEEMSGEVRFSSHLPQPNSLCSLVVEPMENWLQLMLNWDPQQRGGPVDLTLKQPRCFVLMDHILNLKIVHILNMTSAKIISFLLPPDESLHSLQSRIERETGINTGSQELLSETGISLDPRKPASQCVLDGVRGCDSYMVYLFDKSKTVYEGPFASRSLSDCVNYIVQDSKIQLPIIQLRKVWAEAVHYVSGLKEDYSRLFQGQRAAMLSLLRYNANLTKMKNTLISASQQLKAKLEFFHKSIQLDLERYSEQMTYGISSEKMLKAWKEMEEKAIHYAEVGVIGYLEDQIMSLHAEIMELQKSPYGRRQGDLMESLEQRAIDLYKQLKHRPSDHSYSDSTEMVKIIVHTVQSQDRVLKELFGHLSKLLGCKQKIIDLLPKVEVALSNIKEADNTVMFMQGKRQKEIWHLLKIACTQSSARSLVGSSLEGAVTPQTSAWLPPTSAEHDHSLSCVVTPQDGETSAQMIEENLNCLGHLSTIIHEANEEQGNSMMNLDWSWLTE
# [7] = biological target: T2, Inhibitor of nuclear factor kappa-B kinase subunit alpha (Homo sapiens); conditions: at 1 µM
# [8] = biological target: T3, Inhibitor of nuclear factor kappa-B kinase subunit beta (Homo sapiens) (UniProt O14920); conditions: at 0.1 µM
# T3 sequence (whole entry): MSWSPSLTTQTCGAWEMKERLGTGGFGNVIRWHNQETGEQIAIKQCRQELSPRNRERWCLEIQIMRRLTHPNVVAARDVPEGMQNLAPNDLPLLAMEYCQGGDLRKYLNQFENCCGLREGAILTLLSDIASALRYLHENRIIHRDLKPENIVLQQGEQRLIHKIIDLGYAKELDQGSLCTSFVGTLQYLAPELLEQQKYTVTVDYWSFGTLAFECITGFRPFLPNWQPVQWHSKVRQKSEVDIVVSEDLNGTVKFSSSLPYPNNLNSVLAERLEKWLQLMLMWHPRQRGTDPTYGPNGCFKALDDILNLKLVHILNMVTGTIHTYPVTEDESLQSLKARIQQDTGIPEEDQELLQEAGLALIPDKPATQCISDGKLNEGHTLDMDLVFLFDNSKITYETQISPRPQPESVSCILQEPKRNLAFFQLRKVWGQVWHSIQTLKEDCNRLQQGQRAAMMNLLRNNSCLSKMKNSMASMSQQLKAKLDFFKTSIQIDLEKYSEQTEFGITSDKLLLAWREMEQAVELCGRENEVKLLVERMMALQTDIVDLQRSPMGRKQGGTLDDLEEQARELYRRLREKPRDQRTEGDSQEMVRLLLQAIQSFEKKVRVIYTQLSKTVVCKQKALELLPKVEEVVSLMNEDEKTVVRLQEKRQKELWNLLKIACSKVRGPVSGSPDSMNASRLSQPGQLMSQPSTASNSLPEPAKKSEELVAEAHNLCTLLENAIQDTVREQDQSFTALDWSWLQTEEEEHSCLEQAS
# [9] = biological target: T3, Inhibitor of nuclear factor kappa-B kinase subunit beta (Homo sapiens); conditions: at 1 µM
# [10] = biological target: T4, Inhibitor of nuclear factor kappa-B kinase subunit epsilon (Homo sapiens) (UniProt Q14164); conditions: at 0.1 µM;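 also: mean inhibition of IKKε reported, from the GSK PKIS dataset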
# T4 sequence (whole entry): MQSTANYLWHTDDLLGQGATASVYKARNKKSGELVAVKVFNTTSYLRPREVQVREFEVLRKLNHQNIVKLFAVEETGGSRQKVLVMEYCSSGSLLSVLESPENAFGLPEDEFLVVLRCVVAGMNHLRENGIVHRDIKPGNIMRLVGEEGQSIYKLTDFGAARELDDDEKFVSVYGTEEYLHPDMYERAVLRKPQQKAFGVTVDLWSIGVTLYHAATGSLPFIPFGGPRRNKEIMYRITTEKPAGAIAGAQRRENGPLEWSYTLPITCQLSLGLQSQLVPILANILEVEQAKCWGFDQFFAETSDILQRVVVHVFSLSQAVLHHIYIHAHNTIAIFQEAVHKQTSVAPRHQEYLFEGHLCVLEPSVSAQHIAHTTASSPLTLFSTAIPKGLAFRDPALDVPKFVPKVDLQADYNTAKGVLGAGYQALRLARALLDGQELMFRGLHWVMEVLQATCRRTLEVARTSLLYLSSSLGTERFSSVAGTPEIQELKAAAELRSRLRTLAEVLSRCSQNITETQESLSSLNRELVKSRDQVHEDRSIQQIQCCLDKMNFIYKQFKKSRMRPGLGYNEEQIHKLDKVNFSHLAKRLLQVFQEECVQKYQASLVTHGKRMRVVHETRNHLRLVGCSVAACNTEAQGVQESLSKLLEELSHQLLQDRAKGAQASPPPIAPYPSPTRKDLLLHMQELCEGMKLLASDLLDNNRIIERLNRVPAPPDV
# Chain of Casein kinase II subunit alpha (Homo sapiens) (P68400 whole entry, looked up): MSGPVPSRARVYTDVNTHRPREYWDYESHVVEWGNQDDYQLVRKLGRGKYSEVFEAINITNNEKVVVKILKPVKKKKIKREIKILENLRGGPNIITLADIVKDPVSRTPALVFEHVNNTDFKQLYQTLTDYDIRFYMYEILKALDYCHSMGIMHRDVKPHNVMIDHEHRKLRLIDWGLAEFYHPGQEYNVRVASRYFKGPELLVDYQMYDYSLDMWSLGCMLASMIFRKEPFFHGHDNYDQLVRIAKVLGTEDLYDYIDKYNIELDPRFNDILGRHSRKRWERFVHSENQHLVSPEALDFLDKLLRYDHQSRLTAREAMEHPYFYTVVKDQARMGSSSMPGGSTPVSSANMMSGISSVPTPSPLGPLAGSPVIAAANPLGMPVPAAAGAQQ
# Chain of Sphingosine kinase 1 (Homo sapiens) (Q9NYA1 whole entry): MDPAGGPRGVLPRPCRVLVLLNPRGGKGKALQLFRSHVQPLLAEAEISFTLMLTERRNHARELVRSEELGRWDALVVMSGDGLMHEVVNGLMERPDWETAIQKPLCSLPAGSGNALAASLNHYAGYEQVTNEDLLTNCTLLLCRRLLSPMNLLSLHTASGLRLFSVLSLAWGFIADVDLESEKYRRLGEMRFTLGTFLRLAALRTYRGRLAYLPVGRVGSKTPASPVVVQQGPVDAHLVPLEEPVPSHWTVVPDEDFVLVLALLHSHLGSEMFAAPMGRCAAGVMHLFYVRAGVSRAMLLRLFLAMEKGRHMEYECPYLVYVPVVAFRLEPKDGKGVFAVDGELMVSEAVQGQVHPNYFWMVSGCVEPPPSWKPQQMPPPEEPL
smiles,measurement,setting,value
N#Cc1ccc2c(-c3ccnc(NC4CC4)n3)c(-c3ccc(F)cc3)nn2c1,inhibition,[1],0.88%
same,inhibition,[2],-0.39%
same,inhibition,[3],0.05%
same,inhibition,[4],2.7%
same,inhibition,[5],1.8%
same,inhibition,[6],3.97%
same,inhibition,[7],-0.5%
same,inhibition,[8],2.19%
same,inhibition,[9],0.5%
same,inhibition,[10],1.8%

# From ChEMBL document CHEMBL1961873, “Compounds: GSK PKIS; Assays: Nanosyn kinase panel” (2012)
